# A selection: hits, their analogues and other compounds. The true share with any hit is near 7.5%.
# FLuc counter: qHTS profiling assay for firefly luciferase inhibitor/activator using purifed enzyme and Km concentrations of substrates (counterscreen for miR-21 project); Luciferin 4-monooxygenase (Photinus pyralis), P08659; purified FLuc, Km substrates, luminescence inhibition; Potency, µM (series often up to 57.5 µM), most hits filed as inhibitors; 6.9% of 360,000 active; AID 588342, 2011; also: nearly all actives have a fitted effect of over 55% in size
# Target sequence (P08659 whole entry, looked up): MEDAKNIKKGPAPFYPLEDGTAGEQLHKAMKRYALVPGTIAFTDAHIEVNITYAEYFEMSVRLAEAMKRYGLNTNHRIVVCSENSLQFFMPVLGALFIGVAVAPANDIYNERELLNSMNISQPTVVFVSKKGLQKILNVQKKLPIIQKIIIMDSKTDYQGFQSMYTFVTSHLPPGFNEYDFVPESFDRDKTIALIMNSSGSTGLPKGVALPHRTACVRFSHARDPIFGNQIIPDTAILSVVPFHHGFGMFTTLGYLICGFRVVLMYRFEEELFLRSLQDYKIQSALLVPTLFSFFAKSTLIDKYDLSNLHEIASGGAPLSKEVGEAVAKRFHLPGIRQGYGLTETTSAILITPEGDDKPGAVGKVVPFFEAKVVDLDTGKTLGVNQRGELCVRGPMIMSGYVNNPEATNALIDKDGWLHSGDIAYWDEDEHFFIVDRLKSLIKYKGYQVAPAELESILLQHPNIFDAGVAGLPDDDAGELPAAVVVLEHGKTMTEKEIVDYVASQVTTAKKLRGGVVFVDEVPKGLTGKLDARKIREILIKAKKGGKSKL
#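 Biochemical qHTS of compounds, final roughly 60 µM downward over six points, against 10 nM purified firefly luciferase using Km concentrations of substrates (10 uM D-luciferin, 10 uM ATP) in Tris acetate pH 7.5 buffer; luminescence output.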
# NPC1 prom act: qHTS Assay for NPC1 Promoter Activators. 2.4% of 320,000 active. Potency, µM (highest dose often 9.22 µM), hits mostly activators. Huh7 NPC1 promoter luciferase reporter, 24 h; also: nearly all actives have a fitted effect of over 60% in size
#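 Luminescence read-out of NPC1 promoter-driven luciferase in stably transfected Huh7 cells; compounds delivered in DMSO and left 24 h at 37C, 5% CO2, qHTS titration format.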
# SMN2 splice enh: qHTS Assay for Enhancers of SMN2 Splice Variant Expression; 2.8% of 210,000 active; Potency, µM (doses to about 46.1 µM), hits mostly activators; HEK293 SMN2-luciferase splicing reporter, luminescence, 30-36 h; also: nearly all actives have a fitted effect of over 55% in size
#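 HEK293 cells carry an SMN2 […]–luciferase reporter in which exon 7 inclusion puts luciferase in frame. Cells were plated 10-12 h before compound addition, then incubated 30-36 h at 37C. ONE-Glo luminescence was read; sodium butyrate at 4.5 mM final served as control.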
# ELG1 genotox: qHTS screen for small molecules that induce genotoxicity in human embryonic kidney (HEK293T) cells expressing luciferase-tagged ELG1. Potency, µM (highest dose often 46 µM), most hits filed as activators. 1.3% of 330,000 active. AID 504466, 2011. HEK293T ELG1-luciferase reporter, luminescence, 16 h; also: nearly all actives have a fitted effect of over 60% in size
#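 Genotoxicity was scored as increased ELG1-luciferase reporter signal, measured by ONE-Glo luminescence (30 min, room temperature). Compound or vehicle exposure of the HEK293T reporter cells lasted 16 hr at 37°C.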
# Rab9 prom act: qHTS Assay for Rab9 Promoter Activators. Huh7 Rab9 promoter-luciferase reporter, luminescence, 24 h. Potency, µM (highest dose often 9.22 µM), hits mostly activators. 2.8% of 320,000 active; also: nearly all actives have a fitted effect of over 60% in size
#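 Measured in stably transfected Huh7 cells bearing a Rab9 promoter–luciferase construct: 24 h compound treatment at 37 °C, followed by luminescence detection.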
# Numbers stand for hits; – = inactive; ? = inconclusive; · = not tested or not shown; [ ] = remark or other dose. Calls follow the shape of the dose curve; as a rule, active = well fitted curve in the direction sought with a large enough effect; inconclusive = small, poorly fitted or top-dose-only effect, or another doubt; inactive = no such curve, though single readings can be large; an effect the other way counts as inactive or inconclusive.
SMILES,FLuc counter,NPC1 prom act,SMN2 splice enh,ELG1 genotox,Rab9 prom act
Cc1nnc(SCc2cccc(CSc3nnc(C)s3)c2)s1,?,?,–,?,?
O=C(Nc1cccc(Cl)c1)Nc1nccs1,19µM,?,–,–,?
Cc1ccc2cccc(OCCOCCOc3ccccc3Br)c2n1,–,–,–,–,–
O=C(O)c1cccc(NC(=O)c2cccc(S(=O)(=O)N3CCc4ccccc4C3)c2)c1,21µM,–,–,–,–
Nc1ccc(C(=O)OCc2nc3ccccc3s2)cc1,16.9µM,–,–,?,–
CCOC(=O)c1cc(S(=O)(=O)Nc2ccccc2)[nH]n1,–,·,·,·,·
O=C(/C=C/c1ccccc1Cl)Nc1ccc2c(c1)C(=O)NC2=O,?,–,–,–,–
COCCn1c(C)cc(C(=O)COC(=O)c2c(C)nn(Cc3ccccc3)c2C)c1C,?,–,·,–,–
CC(C)CN(C(=O)COC(=O)Cc1cccc2ccccc12)c1c(N)n(Cc2ccccc2)c(=O)[nH]c1=O,–,–,·,–,–
CC(C)(C)N/N=C/c1c(O)n(-c2ccc(Cl)cn2)c(=O)c2ccccc12,–,–,–,–,–
Cc1ncc(CO)c2c1Oc1nc(-c3ccccc3Cl)nc(SCc3ccccc3F)c1C2,–,·,·,·,·
Cc1ccn2c(CN3CCOCC3)c(-c3ccccc3)nc2c1,?,–,20µM,–,?
CCOc1cc(/C=C2\C(=O)N(c3ccc(C(N)=O)cc3)N=C2C)ccc1OC(=O)c1cccs1,?,–,–,–,–
CSc1cccc(NC(=O)/C=C/c2ccco2)c1,19µM,–,–,?,?
Cc1ccc(S(=O)(=O)Nc2cccc(-c3cn4ccsc4n3)c2)cc1,?,–,?,–,–
N/C(=N\C(=S)Nc1ccccc1)c1ccccc1,11µM,0.5µM,·,?,0.71µM
Oc1ccc(/C=N/NC(=S)Nc2cccnc2)cc1,6.7µM,3.2µM,·,?,?
CNc1cc(C)nc(N2CCOCC2)n1,–,–,·,–,–
CCOC(=O)C1(CCOc2ccccc2)CCN(Cc2ccc3nonc3c2)CC1,–,–,·,–,–
Fc1ccc(Cn2ccc(-c3cnc(-c4ccccc4)s3)n2)cc1,10.7µM,?,–,?,3.16µM
Cc1ccccc1N/C=C/C(=C(C#N)C#N)N(C)C,–,–,–,–,–
O=C(Cc1cccs1)N/N=C/C(Br)=C/c1ccccc1,?,3.2µM,?,?,4µM
COc1ccccc1N1CCN(C(=O)c2cc3c(s2)-c2ccccc2OC3)CC1,–,–,–,–,–
Cc1ccc2[nH]c3c(N4CCCCCC4)ncnc3c2c1,19µM,–,–,–,–
Cc1ccc(Nc2c(-c3c[nH]c4ccccc34)nc3cc(C)ccn23)cc1,–,·,14µM,·,·
SMILES,FLuc counter,NPC1 prom act,SMN2 splice enh,ELG1 genotox,Rab9 prom act
Cc1nn2c(-c3ccc(F)cc3)ccnc2c1Cl,–,–,·,–,–
CCCOc1ccc(/C=C/C(=O)N2CCN(c3ccccn3)CC2)cc1,?,–,–,–,–
COC(=O)c1c(-c2cc(OC)c(OC)c(OC)c2)c2ccc(OCc3ccccn3)cc2c(=O)n1-c1ccc(N)cc1,·,·,–,·,·
CCN(C(=O)CN1CCCC(C)C1)c1c(N)n(Cc2ccccc2)c(=O)[nH]c1=O (stereo unspecified),·,·,·,–,·
CC(=O)Nc1ccc(-c2csc(Nc3ccc(Cl)cn3)n2)cc1,–,–,–,–,–
C[C@@]12CCC(=O)C=C1C=CC1C2CC[C@]2(C)C1CC[C@@]21CCC(=O)O1 (stereo partly specified),·,·,–,·,·
CCOC(=O)c1[nH]c(C)c(C(=O)/C=C/c2ccc(C(=O)O)cc2)c1C,13µM,–,·,–,–
CN1CCN(C(=S)NC(=O)/C=C/c2ccccc2)CC1,?,–,·,–,–
N/C(=N\OC(=O)c1cccc([N+](=O)[O-])c1)c1ccccn1,5.4µM,?,14µM,–,3.5µM
CCC(CC)C(=O)Nc1cccc(/C(C)=N\NC(=O)c2ccc(C)s2)c1,?,–,–,–,–
COc1ccc(/C=N/Nc2nnc(Cc3ccccc3)c(=O)[nH]2)cc1OC,1.69µM,?,·,–,–
O=[N+]([O-])c1ccc(N=Nc2c(O)[nH]c3ccc(F)cc23)cc1,–,2.82µM,·,?,?
CC(C)Oc1cccc(-c2cc(C(=O)NC(=S)N(C)c3ccccc3C(=O)O)c3ccccc3n2)c1,2.7µM,–,–,–,–
O=C(O)CCNC(=O)/C(=C\C=C\c1ccccc1)NC(=O)c1ccccc1,–,–,·,–,–
O=C(c1ccc(Cl)cc1)c1ccc(OCC(=O)N2CCOCC2)cc1,–,–,–,–,–
CC1=NN(c2ccccc2)C(=O)[C@@H]1N=Nc1ccc(S(N)(=O)=O)cc1,·,·,–[9.22 µM],·,·
COc1ccc(-n2cc(-c3ccc(Cl)cc3)[nH]c2=S)cc1,–,–,·,–,1.3µM
CCCCc1nc2cc(C(=O)N(C)CCc3cn[nH]c3)ccc2o1,?,–,·,–,–
CC1CCC(C(C)C)C(=O)/C1=C/c1ccc(N)cc1 (stereo unspecified),10.7µM,1.58µM,·,?,1.58µM
O=C(NCCc1ccccc1)C(=O)NC1CCCCC1,–[2.3 µM],3.5µM,–,–,3.2µM
O=C(O)c1ccccc1C(=O)Nc1ccccn1,–,–,–,–,–
Cc1ccc(NC(=O)C2CCCN(C(=O)c3ccc(Cl)cc3)C2)cc1C (stereo unspecified),26.9µM,–,–,–,?
Fc1ccccc1NC(=S)NCCc1ccc(Cl)cc1,19µM,?,·,?,?
COc1cc2ccccc2cc1C(=O)NCC(c1cccs1)N(C)C (stereo unspecified),5.4µM,2.8µM,?,–,?
CCc1ccc(NC(=O)Cn2ncc3c4ccccc4n(C)c3c2=O)cc1,–,–,–,–,–
SMILES,FLuc counter,NPC1 prom act,SMN2 splice enh,ELG1 genotox,Rab9 prom act
O=C1NC(=O)/C(=C\c2ccccc2OCc2ccccc2)S1,26.9µM,–,–,–,–
COc1ccc(-c2nc3n(c2C)CCC3)cc1,?,–,·,–,–
c1csc(-c2nc3c4ccccc4c4ccccc4c3[nH]2)c1,15µM,–,–,–,–
Cc1ccc(-c2nn(-c3ccccc3)cc2/C=N/n2c(-c3ccncc3)n[nH]c2=S)cc1,–,–,·,–,–
CC(=O)n1cc(/C=N/NC(=O)c2cccc(O)c2)c2ccccc21,9.53µM,–,·,–,–
c1ccc2nc(-c3ccc(-n4ccnc4)cc3)ccc2c1,3.38µM,1µM,·,2.59µM,0.631µM
CCn1c(C(=O)Nc2ccc(C)cc2C)cc2sc(Cl)cc21,–,·,–,·,·
Cc1ccc(CN2CCSc3sccc3C2=O)cc1,–,–,·,–,–
